Source: PubChem BioAssay AID504332 (National Center for Advancing Translational Sciences (NCATS), 2011)
Among all 350,000 compounds or so, about 31,000 (8.9%) were called active. Not shown: some 15% with an inconclusive outcome. Calls come from the whole dose curve; as a rule, active = well fitted inhibition curve with a large enough effect; inconclusive = small, poorly fitted or top-dose-only effect; inactive = no such curve, though single readings can be large or run the other way. The full list was thinned out, with actives kept by preference.

The molecules below were run against Histone-lysine N-methyltransferase EHMT2 (Homo sapiens) (UniProt Q96KQ7) (assay: qHTS Assay for Inhibitors of Histone Lysine Methyltransferase G9a). Details: G9a H3K9 monomethylation, AlphaScreen, 2 h; series mostly up to 59 µM; activity, negative = inhibition: at the top concentration.
Histone-lysine N-methyltransferase EHMT2 (Homo sapiens), sequence (Q96KQ7 913-1193 limits assumed): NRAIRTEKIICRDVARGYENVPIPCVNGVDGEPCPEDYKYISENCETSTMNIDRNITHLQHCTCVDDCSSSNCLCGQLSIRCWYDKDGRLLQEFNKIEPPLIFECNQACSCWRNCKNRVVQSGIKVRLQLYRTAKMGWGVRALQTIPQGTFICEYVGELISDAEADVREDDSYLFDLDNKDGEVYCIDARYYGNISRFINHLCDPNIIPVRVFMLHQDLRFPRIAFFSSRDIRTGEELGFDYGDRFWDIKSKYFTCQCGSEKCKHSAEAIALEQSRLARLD
Summary of the method: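 Signal arises when biotinylated H3K9 peptide, once monomethylated, bridges streptavidin donor and antibody-captured acceptor beads. Enzyme at 20 nM was preincubated 15 min with test compounds; peptide 500 nM and SAM 20 uM then reacted for 2 h.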
% is set by controls: 0 for no effect and ±100 for the full control effect; potency is the fitted concentration of half-maximal effect.
Note: nearly all actives have a fitted effect of over 75% in size.

activity, negative = inhibition, inactive:
O=C(Nc1ccc(Cl)cc1)N1CCc2[nH]c3ccccc3c2C1 9.49% [at 102 µM]
COc1ccc2c3c(c(=O)oc2c1)C1O[C@](CCCCN2C(=O)c4ccccc4C2=O)(Cc2c1ccc1ccccc21)O3 -1.18% [at 2.33 µM]
Cc1ccc(/C=N/NC(=O)CSc2nc3ccccc3o2)cc1 11.8%
COc1ccc(OCC(=O)Nc2cc(C)c(Cl)cc2OC)c([N+](=O)[O-])c1 -4.05%
O=C(Nc1cc(-c2ccccc2)nn1-c1ccccc1F)c1ccc([N+](=O)[O-])cc1 -22.8% [at 12.7 µM]
Cc1ccc(Cl)c(OCC(=O)NN2CCN(C)CC2)c1 7.88% [at 102 µM]
O=C1CN(C(=O)Nc2ccccc2C(F)(F)F)C(c2ccccc2)c2c(sc3c2CCCC3)N1 (stereo not drawn) -25.3%
CC1CN(C(=O)CN2C(=O)NC(C)(c3ccccc3)C2=O)CC(C)O1 (stereo not drawn) 5.65% [at 2.33 µM]
COC(=O)c1ccc(NC(=O)c2cccc3c2C(=O)N(C2CCCCC2)C3)cc1 3.3%
CCOC(=O)c1cccc(NC(=O)c2cc(S(=O)(=O)N3CCCC(C)C3)cn2C)c1 (stereo not drawn) -1.91%
OC(COc1ccc2ccccc2c1)CN1CCOCC1 (stereo not drawn) -4.94%
CCOc1ccc(C2C(C(=O)O)c3ccccc3C(=O)N2CCN2CCOCC2)cc1 (stereo not drawn) 1.66% [at 12.7 µM]
COc1ccc(S(=O)(=O)N(C)CC(=O)N2CCCC2)cc1Cl -5.71% [at 102 µM]
CC(C)=C(NC(=O)c1ccco1)C(=O)NCCc1nc2ccccc2[nH]1 6.16% [at 2.33 µM]
CCCN(CCC)C(=S)Nc1cc(C(=O)OC)ccc1C(=O)OC 4.81% [at 102 µM]
CC1CCCN(c2csc3ccc(F)cc3c2=O)C1 (stereo not drawn) -8.07%
CCOC(=O)c1c(NC(=O)/C(C#N)=C/c2ccccc2)sc2c1CCC2 -0.979%
CCCCNC(=O)N1CCCC(N(C)CCc2ccc(OC)c(OC)c2)C1 (stereo not drawn) 38.3% [at 102 µM]
COc1ccc(C2=NN(C(=O)CSc3nc(=O)n4ccc(C)cc4n3)C(c3ccc(C)cc3)C2)cc1 (stereo not drawn) 4.89% [at 2.33 µM]
Cc1cccc(N2CCN(C(=O)c3cccc(N4C(=O)C5C6C=CC(C6)C5C4=O)c3)CC2)c1C (stereo not drawn) -4.69% [at 102 µM]
COc1cccc(CNc2nccn(-c3ccc(OC)c(OC)c3)c2=O)c1 6.99%
CN(C)CC(C)(C)CNC(=O)c1cc(Br)cc(Br)c1O -26.2% [at 102 µM]
COc1ccc(S(=O)(=O)N2CCOCC2)cc1NC(=O)CSc1cc(C)ccc1C 3.19% [at 0.501 µM]
O=[N+]([O-])c1ccc(N2CCN(S(=O)(=O)c3ccc4ccccc4c3)CC2)cc1NCc1ccco1 -41.4%
COc1ccc(OC)c(NC(=O)CSC2=Nc3ccccc3C3=NC(CC(=O)NCCc4ccccc4)C(=O)N23)c1 (stereo not drawn) -2.77%
CCc1nnc(NS(=O)(=O)c2ccc(NS(=O)(=O)c3ccccc3)cc2)s1 2.62% [at 12.7 µM]
O=C(c1cccs1)N(C(=O)c1cccs1)c1ccccn1 2.68%
Cc1ccc(/C=C2/SC(=S)N(CCC(=O)NCCCN3CCOCC3)C2=O)cc1 14.4% [at 102 µM]
CCCC(=O)Nc1cc(C(=O)NCc2ccc(OC)cc2)ccc1S(=O)(=O)c1ccc(Cl)cc1 -30.6%
CNC(=O)CN1C(=O)c2cccnc2Sc2ccccc21 18.1%
CCOC(=O)c1c(S(=O)(=O)N2CCCC(C(=O)NCc3cccc(C)c3)C2)c(C)n(C)c1C (stereo not drawn) 5.95%
Cc1ccc(Cl)cc1N1CCN(C(=O)CN2C(=O)COc3ccc(S(=O)(=O)N4CCOCC4)cc32)CC1 0.165%
CCCNC(=O)c1ccc(Cn2c(SCC(N)=O)nc3ccccc3c2=O)cc1 2.19%
CCC(=O)N1c2ccccc2CC1C(=O)N1CCN(c2cccc(OC)c2)CC1 (stereo not drawn) 12.6%
CC1CCCN(C(=O)CN2C(=O)c3ccccc3S2(=O)=O)C1 (stereo not drawn) 6.05% [at 2.33 µM]
COc1ccc(Br)cc1/C=N/n1c(C)nnc1C 4.01%
CC(CCO)Nc1nc2c([nH]1)c(=O)n(C)c(=O)n2C (stereo not drawn) -11%
COc1ccc(C/C(C)=N/NC(=O)c2ccncc2)cc1 16.5% [at 102 µM]
Cc1ccc(S(=O)(=O)CCC(=O)OCC(=O)NCCc2ccc(S(N)(=O)=O)cc2)cc1 1.87% [at 12.7 µM]
CCN(CC)c1ccc(C2C(C(N)=O)=C(C)Nc3nc(SCc4ccccc4)nn32)cc1 (stereo not drawn) -1.21%
CCOc1ccc(S(=O)(=O)N2CCC(C(=O)NCC(=O)Nc3cccc(Cl)c3C)CC2)cc1 15.9%
Cc1ccsc1C(=O)NC1CCCCC1C (stereo not drawn) 16.6% [at 12.7 µM]
O=C(c1ccc(-n2cnnn2)cc1)N1CCN(C(c2ccccc2)c2ccccc2)CC1 0.701%
O=C(Cn1nnc2ccccc2c1=O)NCc1ccc(Cl)cc1 13.5% [at 102 µM]
CCN(CC)C(=O)CSc1nc2ccsc2c(=O)n1Cc1ccccc1Cl -7.47%
OCC[C@H]1C[C@H](O)[C@@H](O)[C@]2(Cc3ccccc3CO2)O1 12.3% [at 2.33 µM]
CC(=O)Nc1ccc(SC[C@H](Cc2ccccc2)N2CC[C@@H](C)CCC2=O)cc1 -3.36% [at 0.501 µM]
O=C(CSCc1cnn(-c2ccccc2)c1-n1cccc1)NCc1ccccc1Br -6.39%
O=C(COC(=O)CCOc1ccccc1)Nc1cc(S(=O)(=O)N2CCCCC2)ccc1Cl 4.58% [at 2.33 µM]
COc1ccc(CCNC(=O)c2cc(=O)c3c(C)cc(C)cc3o2)cc1OC -8.8%
CCOC(=O)C1CCN(C(=O)CSc2c3c(nc4ccc(Cl)cc24)CCCC3)CC1 2.68%
COc1cc(OC)cc(-c2nc3nc(C)c(CCC(=O)Nc4ccccc4)c(C)n3n2)c1 -2.91%
COc1ccc2ccn(C)c2c1 -0.398% [at 0.501 µM]
CC/C(=N\NC(=O)c1c(C)nc2ccccn12)c1ccc(Cl)cc1 15.2% [at 102 µM]
CCOc1ccc(/C=C(\C#N)c2nc3ccccc3c(=O)[nH]2)cc1OC 2.72%
Cc1ccc(S(=O)(=O)NCCC(=O)NC2CCN(Cc3ccccc3)CC2)cc1 14.9%
Oc1ccc(-c2[nH]ncc2-c2nc3ccccc3s2)c(O)c1 -10.1% [at 102 µM]
NS(=O)(=O)c1ccc2nc(NC(=O)C3=COCCO3)sc2c1 36.2%
O=C(Nc1nc2ccc(F)cc2s1)c1nc(SCc2ccccc2F)ncc1Cl 1.57%
COCCCC1CCN(C(=O)C2CCC(=O)N(C3CCCCCC3)C2)CC1 (stereo not drawn) 11.5% [at 102 µM]
O=C(CSc1nc2ccccc2[nH]1)N/N=C/C=C\c1ccccc1[N+](=O)[O-] -16.6%
CC(=O)c1ccc2c(ccc3ccccc32)c1 -4.88%
CCOC(=O)c1cc(-c2ccccc2)n(CCC(=O)Nc2ccccc2CC)c1C -12%
COc1ccc(CCNc2nc3c(-c4cccc(F)c4)nnn3c3ccccc23)cc1OC -26.3%
O=C(NCCc1ccccc1)c1ccc2c(c1)N(Cc1ccc(F)cc1)C(=O)c1ccccc1S2(=O)=O -0.301%
O=C(c1c(F)cccc1F)N1CCN(S(=O)(=O)c2ccc3c(c2)OCCO3)CC1 -0.69% [at 0.501 µM]
O=C(NCc1cccc(Cl)c1)C1CCN(c2nnc(N3CCCC3=O)s2)CC1 36.7% [at 102 µM]
CCCCC/C=C/C1=CC(=O)C[C@H](c2ccc(Cl)cc2)C1 8.79% [at 0.501 µM]
CCCC(=O)C1CCN(Cc2ccccc2)CC1 -1.84% [at 102 µM]
Cc1ccc(S(=O)(=O)NNC(=O)/C=C/c2cccc(F)c2)cc1 10.6% [at 102 µM]
Cn1c(C(=O)N2CCCC(C(=O)NCc3ccccc3)C2)cc2sccc21 (stereo not drawn) -0.912%
CCC1(C)NC(=O)N(CC(=O)N2CCN(c3cccc(Cl)c3)CC2)C1=O (stereo not drawn) 17.9% [at 2.33 µM]
Cc1nn(Cc2ccccc2)c(C)c1C(=O)N1CCN(CC(=O)Nc2ccccc2Cl)CC1 -4.66%
COc1ccccc1C(=O)NCCC(=O)N(C)Cc1cccnc1 9.72%
N#Cc1nc(/C=C/c2ccc(F)cc2)oc1NC1CCCCC1 2.98%
CC1Cc2ccccc2N1C(=O)CSc1nnc(-c2ccc(S(=O)(=O)N3CCCC3)cc2)n1C (stereo not drawn) -19.1%
COc1ccccc1CNC(=O)c1ccc(NC(=O)N2CC(C)Sc3ccccc32)cc1 (stereo not drawn) 7.67%
O=C(N/N=C/c1ccccc1O)C1CCCC1 36.3% [at 102 µM]

Potency, active:
CN(C)CCOCCOc1ccc(Cl)c2ccccc12 14.1 µM
CCCCCn1c(SCCC(C)C)nc2c1c(=O)[nH]c(=O)n2C 10 µM
CC1CN(CCCOc2ccccc2-c2ccccc2)CC(C)O1 (stereo not drawn) 8.91 µM
COc1ccc(CN2CCCC(C(=O)N3CCCCC3)C2)cc1 (stereo not drawn) 11.2 µM
N#CC1=C(N)Oc2[nH]c(=S)[nH]c(=O)c2C12C(=O)Nc1ccccc12 (stereo not drawn) 35.5 µM
COc1cc(/C=C/C2=CC(C)(C)NC(=S)N2)cc(OC)c1OC 39.8 µM
CCN(CCCNC(=O)c1ccc(Sc2ccc(C)cc2)c(NC(C)=O)c1)c1cccc(C)c1 12.6 µM
C/C(CCC(=O)OC[C@H]1O[C@H](C#Cc2ccccc2)C=C[C@@H]1Oc1ccc(C)cc1)=N\OC[C@@H](O)[C@H]1O[C@@H]2OC(C)(C)O[C@@H]2[C@H]1O 50.1 µM
O=C1CSC(=S)N1/N=C/c1ccc(O)c([N+](=O)[O-])c1 14.1 µM
Cc1ccc(-c2csc3nnc(SCC(=O)NCc4ccco4)n23)cc1 17.8 µM
Cn1nccc1C(=O)NC1CCCc2c1cnn2-c1ccc(F)cc1F (stereo not drawn) 79.4 µM
O=C(NCCCNCc1ccccc1)c1ccc(/C=N/O)nc1 14.1 µM
COc1ccc(-c2cn(-c3ccc(OC)cc3)c(=S)[nH]2)cc1 1.41 µM
CC1CCCCC1NC(=O)CSc1nnc(-c2ccncc2)n1CCCN(C)C (stereo not drawn) 3.98 µM
CC(C)(C)C(=O)N1CCC[C@@]1(CO)C(=O)O 14.1 µM
CCCC1=Nc2cc(C(=O)NCCN3CCCC3)ccc2Sc2ccccc21 79.4 µM
COCCNC(=S)Nc1cc(S(=O)(=O)N2CCOCC2)ccc1N1CCCCC1 2 µM
CCN1CCN(CC(=O)Nc2sc3c(c2C#N)CCC3)CC1 70.8 µM
Cc1ccc(C)c(N2CCN(C(=O)Cn3nc(C)c4sc5ccccc5c4c3=O)CC2)c1 12.6 µM
Oc1c(C=Nc2cccc3nsnc23)ccc2ccccc12 2.24 µM
